Measured values reported in PubChem BioAssay (Tox21).
“And” between values parts separate entries of the source, which are not always exact repeats. Identical values can stand only once. Records with an inconclusive call do not appear. A call without a number means that no potency is given here. The source made the active and inactive calls. Calls follow the shape of the dose curve; as a rule, active = well fitted cell-killing curve with a large enough effect in the repeat runs; inconclusive = weak or mixed curves, or effect the other way; inactive = no such curve, though single readings can be large or run the other way.

Experiment: qHTS assay for identifying genotoxic compounds that show differential cytotoxicity against isogenic chicken DT40 cell lines with known DNA damage response pathways - wild type cell line (AID 743012); also: nearly all actives have a fitted effect of over 60% in size
Details: DT40 wild type chicken cells viability, CellTiter-Glo, 40 h; series mostly up to 68.4 µM
Procedure, shortened: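 Luminescent ATP viability signal (CellTiter-Glo, 30 min RT) recorded after wild type DT40 cells were incubated with compounds for 40 h at 37 C/5% CO2.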
Potency is read from the fitted curve at half-maximal effect.

Compound	Potency
O=C1OC(CN2CCOCC2)CN1/N=C/c1ccc([N+](=O)[O-])o1 (configuration not stated)	inactive
C=CC(=O)OCCOCCOC(=O)C=C	9.73 µM (active)
CC(COCCO)OCCO (configuration not stated)	inactive
Cc1cccc(C)c1NC(=O)CN(CC(=O)O)CC(=O)O	inactive
CN(Cc1ccc(C(C)(C)C)cc1)Cc1cccc2ccccc12	inactive
CCCCC(CC)COC(=O)COc1ccc(Cl)cc1Cl (configuration not stated)	inactive
CNC(=O)CN(CCN(CCN(CC(=O)[O-])CC(=O)NC)CC(=O)[O-])CC(=O)[O-].O.[Gd+3]	inactive
c1ccc(CNCCNCc2ccccc2)cc1	inactive
OCc1cc(C(O)CNCCCCCCOCCCCc2ccccc2)ccc1O (configuration not stated)	3.35 µM (active) and 2.37 µM (active)
CCC(C)c1cc(C(C)(C)C)c(O)c(C(C)(C)C)c1 (configuration not stated)	inactive
C[C@@H]1C[C@H]2O[C@@]3(O[C@@H]2C(C)(C)O)[C@H](O)[C@@]2(C)[C@@H]4CC[C@H]5C(C)(C)[C@@H](O[C@@H]6OC[C@@H](O)[C@H](O)[C@H]6O)CC[C@@]56C[C@@]46CC[C@]2(C)[C@@H]13	inactive
COc1ccc(S(=O)(=O)N2C(=O)[C@@](c3ccccc3OC)(N3C[C@H](O)C[C@H]3C(=O)N(C)C)c3cc(Cl)ccc32)c(OC)c1	48.6 µM (active)
CC1=CC[C@H](C(C)C)C=C1	61.1 µM (active)
CCCCCCCCCCCc1ccccc1	inactive
CC(C)CC(=O)C1C(=O)c2ccccc2C1=O	inactive
N=c1ccn2c(n1)O[C@H]1[C@H](O)[C@@H](CO)O[C@H]12	211 nM (active) and 193 nM (active)
CCOC(=O)NCCOc1ccc(Oc2ccccc2)cc1	61.1 µM (active)
Nc1ccccc1S(=O)(=O)c1ccccc1	inactive
CC(C)=CCC/C(C)=C/CC/C(C)=C/CO	34.4 µM (active)

Compound	Potency
CCN(CC)CCOC(=O)C(c1ccccc1)C1CCCCC1 (configuration not stated)	21.1 µM (active)
CCCCO	inactive
O=C(O)C(S)C(S)C(=O)O (configuration not stated)	inactive
COc1cc(Cl)ccc1Oc1ccc(Cl)cc1Cl	inactive
COC(C)(C)CCO	inactive
C=C(C)C(=O)OCCO	inactive
CCCCCCCCCCCCCCCCOS(=O)(=O)O	inactive
C/C=C/C=C/CO	inactive
CN1CCN(C(c2ccccc2)c2ccccc2)CC1	inactive
CCCOC(C(=O)OC1CCN(C)CC1)(c1ccccc1)c1ccccc1	5.96 µM (active)
NCC(=O)O	inactive
CCCCc1nc2cccnc2n1Cc1ccc(-c2ccccc2-c2nnn[nH]2)cc1	inactive
C=CC(=O)OCCOc1ccccc1	54.4 µM (active)
O=C(OCCCCCCOC(=O)c1ccccc1)c1ccccc1	61.1 µM (active)
Cc1nn(C)c(Oc2ccccc2)c1/C=N/OCc1ccc(C(=O)OC(C)(C)C)cc1	0.0022 µM (active)
Nc1ncn([C@H]2C[C@H](O)[C@@H](CO)O2)c(=O)n1	0.106 µM (active)
COc1ccc(C(=O)Nc2nc3ccccc3c(NCc3ccccc3)c2C#N)cc1	27.3 µM (active)
O=[N+]([O-])c1cccc(S(=O)(=O)O)c1	inactive
